# This is a sample that favours compounds with a hit; in the whole collection about 2.1% have one here.
# TDP-43 yeast inh – qHTS of TDP-43 Inhibitors; TDP-43 expressing yeast growth rescue, BacTiter-Glo, 24 h; Potency, µM (highest dose often 46.1 µM), for the others: at the top dose growth rescue (activation), usual class: activators; 1.8% of 410,000 active; note: % of control where 0% means no effect; nearly all actives have a fitted effect of over 50% in size
#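 Galactose-induced TDP-43 yeast, OD600=0.02, compound pinned; 24 hr, 30 deg C; BacTiter-Glo luminescence for growth. Inhibitors of TDP-43 toxicity read as activators.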
# FUS suppressor – qHTS for Suppressors of FUS Proteinopathy: Primary screen using FUS-linked yeast assay; S. cerevisiae FUS-expressing, growth rescue, OD600, 24 h; Potency, µM (titrated, usually from 76.6 µM), usual class: activators; 0.24% of 390,000 active; AID 1347120, 2019;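 note: plate controls were DMSO vehicle for no effect and reference control for full effect; nearly all actives have a fitted effect of over 55% in size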
#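 Galactose (2%) drives FUS expression in yeast precultured in raffinose; seeding density OD 0.005. Test compounds incubated 24hr at 30C and 99% humidity before absorbance at 600 nm was measured.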
# aSyn yeast inh – qHTS of alpha-syn Inhibitors. AID 652106, 2013. 0.14% of 370,000 active. Yeast expressing alpha-synuclein, growth rescue, BacTiter-Glo, 24 h. Potency, µM (doses to about 46.1 µM), inactives show top-dose growth rescue (activation), usual class: activators; note: % of control where 0% means no effect; nearly all actives have a fitted effect of over 65% in size
#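 Rescue of yeast growth: cells expressing toxic alpha-synuclein, induced in galactose at OD600 0.02, incubated with compound 24 h at 30 C. ATP luminescence quantified growth; inhibitors of toxicity appear as activators.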
# Abeta rescue – qHTS for compounds that reverse cellular toxicity of Amyloid beta (A-beta) peptide in yeast: Primary Screen. yeast expressing A-beta42, growth rescue, OD600, 48 h; response scale: 0% DMSO, 100% iron-clioquinol control. Potency, µM (series often up to 46.1 µM), hits mostly activators. 0.063% of 410,000 active; note: nearly all actives have a fitted effect of over 55% in size
#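 Yeast growth medium received pinned compounds, then yeast cells expressing toxic A-beta were added; plates incubated at 30 C for 48 hr. Growth read as absorbance at 600 nm, normalized to DMSO and equimolar FeCl3 plus clioquinol controls.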
# * = called active by the depositor; i = inactive; u = inconclusive; x = not tested or not shown; ! = not confirmed by another sample; [ ] = dose if it differs, or a comment. Calls come from the whole dose curve; as a rule, active = well fitted curve in the direction sought with a large enough effect; inconclusive = small, poorly fitted or top-dose-only effect, or another doubt; inactive = no such curve, though single readings can be large; an effect the other way counts as inactive or inconclusive. Potency is the fitted concentration of half-maximal effect.
SMILES,TDP-43 yeast inh,FUS suppressor,aSyn yeast inh,Abeta rescue
O=C(CCCc1nc2ccccc2s1)NCc1ccccc1F,8%,i,11%,i
COc1ccc(CN2CN3Cc4ccc(C)cc4C3CS2(=O)=O)cc1 (configuration not stated),x,i,x,x
Clc1ccccc1C1=Nn2c(nnc2-c2ccncc2)SC1,11µM*,i,10%,i
CC1=C(C(=O)NCc2cccc(Br)c2)C2(CCCCC2)OC1=O,18µM*,i,x,i
CN(C(=S)NC(=O)C12CC3CC(CC(C3)C1)C2)c1ccc(O)cc1,18µM*,i,-5%,i
Cc1ccc(S(=O)(=O)Nc2ccc3nc(C)sc3c2)cc1,29%,i,1%,i
O=C(Nc1nc(-c2ccc(Cl)cc2)cs1)C1=COCCO1,u,i,-9%,i
C=CCn1c2ccccc2c(=O)c2cc(C#Cc3ccccn3)ccc21,20µM*,i,-25%,i
COC(=O)c1ccc(CN2C(=O)c3ccccc3C2=O)cc1,u,i,u,i
COCCN=c1scc(-c2ccccc2)n1/N=C/c1c[nH]c2ccccc12,11µM*,i,2%,i
C(=N/Nc1nc(-c2ccccc2)cc(-c2ccccc2)n1)/c1cccnc1,14µM*,x,8%,i
Cc1cc(N/N=C/c2ccc(O)c(C)c2O)nc(-c2ccccc2O)n1,10µM*,i,-9%,i
Oc1ccc(Oc2ccc(Oc3ccc(O)cc3)cc2)cc1,20µM*,i,4%,i
COCC#Cc1ccc(CC[C@H]2O[C@H]3CC[C@H](CO)O[C@H]3C[C@H]2n2cc(C(C)(C)O)nn2)cc1,x,i,x,x
COc1ccc([C@H]2CC(=O)C=C(c3ccc4c(c3)OCO4)C2)cc1OC,16%,i,-1%,i
CCn1c(COc2ccc(C)cc2)nnc1SCC(=O)Nc1cc(OC)ccc1OC,13µM*,u,2%,i
CCCCN(CCCC)S(=O)(=O)c1ccc(C(=O)Nc2nnc(COC)o2)cc1,13µM*,i,u,i
Cc1cc(C)c(NS(=O)(=O)c2ccc(-c3cnc(C4CC4)o3)cc2)c(C)c1,u,i,x,13µM*
Cc1ccc(CN(Cc2cc3cc(C)ccc3[nH]c2=O)Cc2nnnn2Cc2ccccc2)cc1,x,x,0%,x
Nc1nc(NCc2ccc(F)cc2)c2[nH]cnc2n1,x,x,8%,x
Cc1occc1C(=O)N/N=C/C(Br)=C/c1ccccc1,14µM*,i,-14%,i
Nc1ccc(C#Cc2ccc3sc4ccccc4c(=O)c3c2)cc1,15%,i,2%,i
C=CS(=O)(=O)N(Cc1ccc(F)cc1)C(=C)C(=O)OC,x,i,x,x
NC(=S)NN=C1CCC(C2CCCCC2)CC1 (configuration not stated),18%,i,-8%,3.2µM*
Cc1ccc(-c2nc(C(=O)NCC3CCCO3)cc3c2[nH]c2ccccc23)cc1 (configuration not stated),25µM*,i,u,i
SMILES,TDP-43 yeast inh,FUS suppressor,aSyn yeast inh,Abeta rescue
Cc1ccc(-c2cc(C(F)F)nc(S(C)(=O)=O)n2)cc1,11µM*,i,-11%,i
COC(=O)c1cc(-c2cccc(C#N)c2)c(=O)n2c1CCC2,x,i,x,x
O=C(Nc1ccccc1)C1C(c2ccccc2)C1(Cl)Cl (configuration not stated),u,i,-11%,i
Cc1ccc2cc(C3C(C#N)=C(N)Oc4c3ccc3cccnc43)c(=O)[nH]c2c1 (configuration not stated),-22%,28µM*,-2%,i
CCNc1nc(NCC)nc(N(C#N)CCOc2ccccc2)n1,8%,i,-5%,i
CCOc1cccc2sc(N(Cc3cccnc3)C(=O)C3CCCCC3)nc12,u,u,x,i
Cc1cccc(NC(=O)C2CCCN2S(=O)(=O)c2cccnc2)c1C (configuration not stated),x,i,x,x
Cc1ccc(OCC(=O)Nc2ccc(C)c(S(=O)(=O)N3CCCCC3)c2)c([N+](=O)[O-])n1,14µM*,i,1%,i
Cc1oc(-c2ccccc2)nc1C(=O)N1CCN(c2ccc(F)cc2)CC1,11µM*,i,2%,i
COc1ccccc1NC(=O)Cn1nc(-c2ccc(Cl)cc2)c2ccccc2c1=O,28%,i,15%,i
COc1cccc(C(=O)Nc2cc(NC(=O)c3cccs3)ccc2C)c1OC,11µM*,i,-10%,i
Cn1c(SCC(=O)Nc2ccc(C(=O)O)cc2)nc2scc(-c3ccccc3Cl)c2c1=O,-1%,35µM*,x,i
CSc1ccc(C2Nc3ccccc3-c3cc(C)nn32)cc1 (configuration not stated),18µM*,u,-1%,i
COc1ccc(C(C#N)=Cc2ccccc2OC)cc1,20µM*,i,-9%,i
CCOc1ccc(C(=O)Nc2cc(-c3nc4ccccc4[nH]3)ccc2C)cc1[N+](=O)[O-],-3%,u,-16%,i
C[C@H]1[C@@H](NC(=O)c2cccc(N(C)C)c2)CC[C@@]23CCCN2C(=O)CCC[C@@H]13,x,i,x,x
COc1ccccc1NS(=O)(=O)c1ccc(Br)s1,11µM*,i,22%,i
COc1ccccc1NC(=O)Cn1nnc(-c2ccccc2NS(=O)(=O)c2ccccc2)n1,-20%,x,2%,i
Cc1ccc(S(=O)(=O)N2CCN(c3nc(-c4ccc(CN5CCOCC5)s4)nc4ccccc34)CC2)cc1,x,x,-10%,x
O=[N+]([O-])c1ccc2c(c1)S(=O)(=O)C=C2,x,x,-42%,x
Clc1ccc(CSc2nnc(CNc3cccc(Cl)c3)o2)cc1,-29%,i,8.9µM*,i
Cc1cc(C)c(S(=O)(=O)NC2CC3CCC2C3)c(C)c1 (configuration not stated),13µM*,i,-13%,i
Cc1c(C=O)c2ccccn2c1C(=O)c1ccc(Cl)c([N+](=O)[O-])c1,5%,i,-1%,i
NC1C(N)C(N)C1N (configuration not stated),x,x,2%,x
O=C(NCC1CCCO1)C(c1cccs1)N(Cc1ccccc1)C(=O)c1ccc(-c2ccccc2)[nH]1 (configuration not stated),16µM*,x,4%,i
SMILES,TDP-43 yeast inh,FUS suppressor,aSyn yeast inh,Abeta rescue
CCN(CC)C(=O)[C@H]1C[C@H](CC(=O)NCC23CC4CC(CC(C4)C2)C3)C(=O)N2CCc3c([nH]c4ccc(Cl)cc34)[C@]12C,20µM*,i,u,i
COc1ccc(OC)c(CNc2ncnc3c2nc2n3CCCC2)c1,0%,i,x,i
CCNC(=S)N/N=C(\C)c1ccc2ccccc2c1OC(F)F,u,u,-9%,5.6µM*
c1ccc(Cn2ncc3c(Nc4ccccc4)ncnc32)cc1,13µM*,i,-6%,i
C1NNCC12CNNC2,x,x,-7%,x
Clc1ncnc2scc(C3COc4ccccc4O3)c12 (configuration not stated),18µM*,i,5%,i
